{"source": "ChEMBL document CHEMBL4513216", "about": "“Probing the Open Global Health Chemical Diversity Library for Multistage-Active Starting Points for Next-Generation Antimalarials” (ACS Infect Dis, 2020)", "note": "The campaign covered roughly 68,000 compounds. About 2,700 (4%) showed an effect of 50% or more. The entries come from a sample that favours strong results as a whole.", "data": [{"test_system": "Plasmodium berghei", "test": "Screen against P. berghei liver stage (PbLuc), transformed with Luciferase, at 2uM", "assay_type": "functional, HepG2", "settings": "tested at 2 uM", "units": {"INHIBITION": "%"}, "values": [{"smiles": "CC(Cc1ccc2c(c1)OCO2)c1cn(CCc2c[nH]cn2)nn1", "note": "(centres undefined)", "INHIBITION": 46.58}, {"smiles": "CN(Cc1ncc(-c2ccccc2)o1)C1CCCN(c2cccnn2)C1", "note": "(centres undefined)", "INHIBITION": -4.81}, {"smiles": "COC(=O)c1cc(C2CC2)nc2c(Cl)cnn12", "INHIBITION": 70.37}, {"smiles": "Cc1cnc(N2C(=O)CSC2c2ccc(N(C)C)cc2)s1", "note": "(centres undefined)", "INHIBITION": -8.23}, {"smiles": "Cc1cccc(CN2C[C@@H]3COC[C@]3(CNC(=O)C3CCC3)C2)c1", "INHIBITION": 55.92}, {"smiles": "CCc1ccc(CN2CCC3(CCCN(C(=O)c4cnccn4)C3)C2)o1", "note": "(centres undefined)", "INHIBITION": -26.14}, {"smiles": "CSc1ccc(C(C)NC(=O)c2cc(C)on2)cc1", "note": "(centres undefined)", "INHIBITION": -121.09}, {"smiles": "OCc1ccc(-c2c(-c3ccccc3)ncn2CCN2CCOCC2)o1", "INHIBITION": -23.34}, {"smiles": "CCOC(C)C(=O)NS(=O)(=O)c1cccc2cc(C)cnc12", "note": "(centres undefined)", "INHIBITION": 9.27}, {"smiles": "Nc1cc2c(nn1)CCN(C(=O)CC1CCCCC1)C2", "INHIBITION": 38.76}, {"smiles": "CCn1c(C2CCN(C(=O)c3cc(Cl)no3)CC2)nn(C)c1=O", "INHIBITION": 13.76}, {"smiles": "O=C(COc1coc(CN2CCCCC2)cc1=O)Nc1cccc(Cl)c1", "INHIBITION": -13.13}, {"smiles": "CC(=O)N1CCN(C(=O)Nc2ccccc2)CC2(CC(=O)N(C)C2)C1", "note": "(centres undefined)", "INHIBITION": 7.88}, {"smiles": "Cc1cnc(CN2CCOC(CNc3cccnn3)C2)cn1", "note": "(centres undefined)", "INHIBITION": 18.31}, {"smiles": "CCc1noc(C(C)N(C)CC(=O)Nc2c(C)cccc2C)n1", "note": "(centres undefined)", "INHIBITION": 32.81}, {"smiles": "CC(C)N1CCOC[C@H]1c1nc(C(C)(C)C)c[nH]1", "INHIBITION": -0.14}, {"smiles": "Cc1cccc2[nH]cc(CC(=O)N3CCC(Nc4cccnn4)CC3)c12", "INHIBITION": 64.16}, {"smiles": "Cn1cc(CN2CCCC3(CCN(C(=O)c4cnccn4)C3)C2)cn1", "note": "(centres undefined)", "INHIBITION": -9.96}, {"smiles": "CC(=O)N(C)CC(=O)NC1(c2ccc(Cl)c(Cl)c2)CC1", "INHIBITION": 23.45}, {"smiles": "CCC(C(=O)NCC1=CCCN(C)C1)c1ccccc1", "note": "(centres undefined)", "INHIBITION": -52.88}, {"smiles": "Cc1noc([C@H]2COC[C@H]3CN(C(=O)Cc4ccc(F)cc4)C[C@H]32)n1", "INHIBITION": 11.08}, {"smiles": "Cn1ccc(NCc2cc3cc(F)ccc3o2)n1", "INHIBITION": 5.1}, {"smiles": "O=C(NCCc1ccccc1)c1cn(CCNCc2cccnc2)nn1", "INHIBITION": 53.12}, {"smiles": "COc1c[nH]c(C(=O)N2CCN(c3ccc(Cl)cc3)CC2)cc1=O", "INHIBITION": 5.28}, {"smiles": "O=C1NCCCCC1Sc1nnc(N2CCCC2)n1C1CC1", "note": "(centres undefined)", "INHIBITION": -20.55}, {"smiles": "CC(=O)N1CCCC1c1cc(N2CCN(CC3CC3)CC2)cc(C)n1", "note": "(centres undefined)", "INHIBITION": 6.89}, {"smiles": "CC(C)CN1CC[C@@H]2[C@H](CC1)N(S(C)(=O)=O)CCS2(=O)=O", "INHIBITION": 30.95}, {"smiles": "c1ccc(CN2CCOCC3(CCN(C4CCOCC4)C3)C2)cc1", "note": "(centres undefined)", "INHIBITION": -28.17}, {"smiles": "CN(C)CC(=O)N1C[C@H]2CCC[C@@]2(COc2ccccn2)C1", "INHIBITION": 19.44}]}]}
